High-throughput results from PubChem.
LGR2 antag: Drosophila LGR2 receptor signaling inhibition | HEK293 LGR2, CRE-luciferase, bursicon-stimulated, 4 h | inhibition, % at 9.99 µM | hit rate 0.35% among 380,000 | AID 720647;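 active means drop in luminescence signal, shown as inhibition above about 50% in the replicate tests, limit read from the data, passing the limit was not always enough; inconclusive means probably only some replicates passing the limit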;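 further: agonist challenge used bursicon conditioned medium at about half maximal strength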
EWS-Fli block: blocks EWS/Fli oncoprotein-driven transcription; hit rate 0.67% among 350,000; inhibition, % at 12.6 µM; A673 NR0B1-luciferase reporter, viability-normalised;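 active means mean inhibition of at least 50% after viability correction, with every replicate also passing that limit; inconclusive means mean reaches 50% but only one of two replicates passes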;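 further: firefly luciferase signal divided by Alamar Blue viability fluorescence both relative to DMSO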
PAX8 reporter: PAX8 transcriptional activity inhibition; RMG-I TPO-luciferase reporter, SteadyGlo, 24 h; inhibition, % at 12.6 µM; hit rate 1.2% among 360,000;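 active means mean replicate inhibition at least 60% with every replicate also reaching 60%; inconclusive means only one of the two criteria is met; inactive means mean below 60% and not all replicates reaching 60%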;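 further: luciferase light reporting Pax8 driven TPO promoter activity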
rRNA inh HTS: selective bacterial rRNA inhibition in E. coli | E. coli WT GFP vs humanized-ribosome RFP mutants, fluorescence, 24 h; active compounds read low; DMSO median 0, no signal -100 | GFP signal change (wild-type ribosome), % (concentration not given with the values) | hit rate 1.6% among 350,000 | AID 720706;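 active means significant combined selectivity score with lowered wild-type GFP, culture density cut under 30%, mutant RFP and density less affected; inactive means any of these conditions unmet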
PGC1a acetyl inh: lowers PGC1a acetylation signal in U2OS cells; AlphaScreen anti-acetyl-lysine; with virally co-expressed GCN5 acetyltransferase; inhibition, % at 15.6 µM; hit rate 0.17% among 350,000;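 active means every replicate shows inhibition of at least 40%; inconclusive means mean inhibition at least 40% but some replicate below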
SIRT5 inh: blocks human SIRT5 desuccinylation of peptide; Q9NXA8; Purified SirT5, succinyl-peptide AMC, trypsin-coupled fluorescence; inhibition, % at 15 µM; hit rate 1.1% among 330,000; in the data active means inhibition above about 15%; inconclusive means no clear call, values can overlap the other calls
Target sequence (Q9NXA8 whole entry, looked up): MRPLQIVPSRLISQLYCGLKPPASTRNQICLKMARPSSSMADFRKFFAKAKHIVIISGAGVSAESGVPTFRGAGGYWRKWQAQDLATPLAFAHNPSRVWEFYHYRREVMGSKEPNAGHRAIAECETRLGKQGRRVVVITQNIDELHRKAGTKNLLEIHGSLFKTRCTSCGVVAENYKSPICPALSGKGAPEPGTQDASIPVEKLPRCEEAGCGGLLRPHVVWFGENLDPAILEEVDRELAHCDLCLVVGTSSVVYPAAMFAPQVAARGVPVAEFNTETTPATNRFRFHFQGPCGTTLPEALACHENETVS
Each line names hits and unclear results; the compound was inactive in the other large screens. Rows were chosen to be rich in hits. Some 3.4% of all compounds tested hit in one or more screens of this group.

CCN(CC)c1ccc(/C=N/NC(=O)c2ccoc2C)c(O)c1	rRNA inh HTS -34
COc1cccc(-c2cnc3c(c2)C(=O)N([C@H](C)CO)C[C@@H](C)[C@H](CN(C)C(C)=O)O3)c1	none (no result: PAX8 reporter)
C[C@@H]1CN([C@H](C)CO)C(=O)c2cccc(NC(=O)C3CCOCC3)c2O[C@@H]1CN(C)C(=O)NC1CCCCC1	none
COc1ccc(OC)c(Nc2nc(N)nc(CCl)n2)c1	EWS-Fli block inconclusive, PAX8 reporter 118
O=C(Nc1ccc(C(F)(F)F)cc1)Nc1ccc2c(c1)[C@H]1C[C@@H](CC(=O)N3CCc4ccccc4C3)O[C@H](CO)[C@H]1O2	PAX8 reporter 97.5
C[C@@H]1CN([C@@H](C)CO)C(=O)c2cc(NC(=O)Cc3ccccc3)ccc2O[C@@H](C)CCCCO[C@@H]1CN(C)C(=O)CCCN(C)C	none (no result: SIRT5 inh)
NS(=O)(=O)c1ccc(Cl)c(C(=O)Nc2ccccc2[N+](=O)[O-])c1	SIRT5 inh 18 (no result: PGC1a acetyl inh)
O=C(Nc1cccc(-c2cnc3ccccc3n2)c1)c1cccc(NC(=O)c2ccco2)c1	PAX8 reporter 71.5 (no result: LGR2 antag, EWS-Fli block, rRNA inh HTS, SIRT5 inh)
O=C(c1ccccc1F)N1CC(=O)N2[C@@H](CO)[C@@H](c3ccc(C#Cc4ccc(F)cc4)cc3)[C@@H]2C1	PAX8 reporter 108.2
CO[C@H]1CN(C)C(=O)c2ccc(NC(=O)c3ccc4c(c3)OCO4)cc2OC[C@H](C)N(CCC(F)(F)F)C[C@H]1C	none (no result: PAX8 reporter)
COc1ccccc1CN(C)C[C@@H]1OCc2ccccc2-c2c(n(C)c3ccccc23)C(=O)N([C@H](C)CO)C[C@@H]1C	none
O=C(Cc1ccc(Cl)cc1Cl)Nc1cccc(S(=O)(=O)Nc2ccccc2F)c1	SIRT5 inh 30 (no result: LGR2 antag)
CO[C@H](CN(C)C(=O)c1ccccc1F)[C@H](C)CN([C@H](C)CO)S(=O)(=O)c1ccccc1	none (no result: PAX8 reporter)
O=C(N/N=C/c1ccc(O)cc1O)c1ccncc1	none (no result: PGC1a acetyl inh)
O=C(Nc1ccccc1[N+](=O)[O-])c1cc(S(=O)(=O)Nc2ccccn2)ccc1Cl	none
COc1cccc2sc(N(CCCN(C)C)C(=O)c3sc4ccccc4c3Cl)nc12	rRNA inh HTS -43 (no result: SIRT5 inh)
CCCCCC[n+]1ccccc1/C=C/c1ccc(N(C)C)cc1	PAX8 reporter 98 (no result: PGC1a acetyl inh)
COc1ccccc1-c1c(C(F)(F)F)oc2cc(OS(C)(=O)=O)ccc2c1=O	rRNA inh HTS -26.5
COc1ccc(CCN2CCC(Nc3nc4ccccc4n3Cc3ccc(F)cc3)CC2)cc1	PAX8 reporter 74
CCCC(=O)NC(c1ccc(OC)cc1)c1ccc2cccnc2c1O (stereo not drawn)	PAX8 reporter 77.0 (no result: PGC1a acetyl inh)
CS(=O)(=O)N1C2CN(CC(F)(F)F)CC1C2c1ccc(Br)cc1 (stereo not drawn)	none (no result: LGR2 antag, EWS-Fli block, PAX8 reporter, PGC1a acetyl inh, SIRT5 inh)
O=C(NCC1CCN(C(=O)C(=O)c2cc3ccccc3o2)CC1)c1ccc2c(c1)OCCCO2	rRNA inh HTS -17 (no result: PGC1a acetyl inh, SIRT5 inh)
Cc1cc(OC(C(=O)O)c2ccccc2)c2c(C)c(Cc3ccccc3)c(=O)oc2c1 (stereo not drawn)	rRNA inh HTS -24
C[C@@H]1CN([C@H](C)CO)C(=O)c2cc(NC(=O)Nc3cccc4ccccc34)ccc2O[C@H]1CN(C)CC1CCCCC1	none (no result: PAX8 reporter)
COc1cccc(N2CCN(c3ccc(S(=O)(=O)N4CCN(C)CC4)cc3[N+](=O)[O-])CC2)c1	rRNA inh HTS -23
O=C(NC1CCCCCC1)c1cc2ccccc2oc1=O	rRNA inh HTS -24
COc1cccc(-c2cn(CC[C@@H]3CC[C@H](NC(=O)CC4CC4)[C@@H](CO)O3)nn2)c1	SIRT5 inh 30
Cc1ccc(Nc2nc(-c3cccnc3)nc3ccccc23)cc1	EWS-Fli block 58.3
COc1cccc(-c2ccc3c(c2)[C@H]2[C@H](CCN2C(=O)NC2CCCC2)[C@H](CO)N3C)c1	none
Cc1ccc(C(=O)O/N=C(\c2ccccc2)c2cccnc2)cc1	SIRT5 inh 33 (no result: PGC1a acetyl inh)
Cc1ccc(-c2ccc3c(c2)O[C@H](CN(C)C)[C@H](C)CN([C@@H](C)CO)S3(=O)=O)cc1	none
O=C1O[C@@H](c2ccccc2)[C@@H](c2ccccc2)N2[C@@H](c3ccccc3OCCO)[C@]3(C(=O)Nc4ccc(C#CCCO)cc43)[C@@H](C(=O)O)[C@H]12	none (no result: LGR2 antag, rRNA inh HTS, PGC1a acetyl inh)
O=C(N[C@H](C(=O)N1CCC[C@H]1C(=O)NC1CCCC1)C1CCCCC1)c1ccc(Cl)cc1Cl	rRNA inh HTS -28.0 (no result: PGC1a acetyl inh)
COC(=O)C1=C(C)N(C)C(=S)N(C)C1c1cccc(Br)c1 (stereo not drawn)	rRNA inh HTS -34
O=S(=O)(c1ccc(F)cc1)N1CCCCN2[C@H](C1)[C@H](c1ccc(C#CC3CCCC3)cc1)[C@@H]2CO	SIRT5 inh 18 (no result: LGR2 antag, rRNA inh HTS)
Cc1ccc(O)c(C2=NCCNC(C(F)(F)C(F)F)=C2)c1	none (no result: LGR2 antag, EWS-Fli block, rRNA inh HTS, PGC1a acetyl inh, SIRT5 inh)
CCc1ccccc1N(CC)C(=O)C1CCN(c2ncnc3c2nc2n3CCCCC2)CC1	none (no result: EWS-Fli block, PGC1a acetyl inh)
COCC(=O)Nc1ccc2c(c1)[C@H]1C[C@@H](CC(=O)NC3CCCC3)O[C@H](CO)[C@H]1O2	none
CN(C)c1ccc(NC2=C(Cl)C(=O)c3ccccc3C2=O)cc1	none (no result: PGC1a acetyl inh)
CCC(=O)N=c1sc2cc(F)cc(F)c2n1C	none (no result: PGC1a acetyl inh)
C=CCn1c(CCSCc2ccc(OC)c(C)c2)n[nH]c1=S	rRNA inh HTS -18.6
Cc1cc(NC(=O)CCS(=O)(=O)c2nc(-c3ccccc3)cc(C(F)(F)F)n2)no1	PGC1a acetyl inh 90 (no result: LGR2 antag, EWS-Fli block, PAX8 reporter, rRNA inh HTS, SIRT5 inh)
CC(C)NC(=O)N(C)C[C@H]1Oc2cc(C#Cc3ccc(F)cc3)ccc2S(=O)(=O)N([C@H](C)CO)C[C@@H]1C	none (no result: PAX8 reporter)
COc1cc(/C=C2\SC(=S)N(NC(=O)c3ccc(O)cc3)C2=O)ccc1O	none (no result: PGC1a acetyl inh)
CCCNC(=O)N1[C@H](CO)[C@H](c2ccc(C3=CCCCC3)cc2)[C@H]1CNC(C)C	none (no result: PAX8 reporter, PGC1a acetyl inh)
C[C@H]1CCCCO[C@H](CN(C)C(=O)C2CCCCC2)[C@@H](C)CN([C@@H](C)CO)C(=O)c2cc(NS(=O)(=O)c3cn(C)cn3)ccc2O1	none
C[C@H](O)C#Cc1ccc([C@H]2[C@H]3CN(CC4CC4)CCCCN3[C@H]2CO)cc1	SIRT5 inh 16
COCC(=O)Nc1ccc2c(c1)OC[C@H](C)N(Cc1ccncc1)C[C@H](C)[C@@H](OC)CN(C)C2=O	none (no result: PAX8 reporter)
CN1[C@@H]2Cn3c(ccc(-c4ccccc4)c3=O)[C@H]1[C@@H](C(=O)NCC1CCCCC1)[C@@H]2CO	none (no result: PAX8 reporter, PGC1a acetyl inh)
